Mdm2 MdmX PPI: inhibitors of human Mdm2-MdmX association, primary screen, cell-based, luminescence, split luciferase, SaOS-2, uHTS. hit rate 3% among 330,000. Protein Mdm4 (Homo sapiens) + E3 ubiquitin-protein ligase Mdm2 (Homo sapiens), …. SaOS-2 split-luciferase Mdm2/MdmX complementation. inhibition, % at 8 µM;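 active = inhibition of at least 50% at 8 µM in the primary screen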
Target sequence (O15151 whole entry, looked up): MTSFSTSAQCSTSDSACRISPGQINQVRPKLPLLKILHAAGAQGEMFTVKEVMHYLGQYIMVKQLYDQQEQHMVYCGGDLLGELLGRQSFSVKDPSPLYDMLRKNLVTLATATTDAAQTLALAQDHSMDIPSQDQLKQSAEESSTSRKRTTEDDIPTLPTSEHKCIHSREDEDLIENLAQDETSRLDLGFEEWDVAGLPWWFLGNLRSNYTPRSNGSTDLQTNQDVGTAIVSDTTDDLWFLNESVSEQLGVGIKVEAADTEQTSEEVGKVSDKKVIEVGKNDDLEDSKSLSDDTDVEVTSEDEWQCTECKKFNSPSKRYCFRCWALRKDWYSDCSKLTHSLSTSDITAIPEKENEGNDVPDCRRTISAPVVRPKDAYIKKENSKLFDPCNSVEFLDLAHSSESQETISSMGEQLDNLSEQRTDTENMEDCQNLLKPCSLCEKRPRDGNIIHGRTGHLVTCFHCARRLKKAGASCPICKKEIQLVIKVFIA
Target sequence (Q00987 whole entry, looked up): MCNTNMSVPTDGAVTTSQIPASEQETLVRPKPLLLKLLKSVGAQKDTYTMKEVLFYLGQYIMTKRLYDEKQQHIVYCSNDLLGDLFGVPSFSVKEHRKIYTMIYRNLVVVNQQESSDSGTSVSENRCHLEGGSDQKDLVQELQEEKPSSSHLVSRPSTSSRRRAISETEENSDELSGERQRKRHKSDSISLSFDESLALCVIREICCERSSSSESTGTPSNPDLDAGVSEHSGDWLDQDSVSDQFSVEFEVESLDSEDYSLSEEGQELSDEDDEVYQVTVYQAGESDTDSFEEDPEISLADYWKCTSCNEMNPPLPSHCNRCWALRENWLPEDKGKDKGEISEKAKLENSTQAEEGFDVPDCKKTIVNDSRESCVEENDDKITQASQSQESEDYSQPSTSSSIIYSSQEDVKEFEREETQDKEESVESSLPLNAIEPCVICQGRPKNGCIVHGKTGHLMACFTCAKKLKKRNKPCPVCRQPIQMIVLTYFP
Jurkat NFkB inh: inhibitors of induced NF-kB luciferase reporter, primary screen, TCR NF-kB activation inhibitor project, cell-based, luminescence, uHTS; hit rate 0.53% among 330,000; Jurkat, PMA/ionomycin-induced NF-kB luciferase reporter; AID 435003, 2010; inhibition, % at 4 µM; in the data active = inhibition above about 50%
Gli-Sufu antag: Gli-Sufu pathway antagonists, primary screen, luciferase luminescence, Sufu-KO-LIGHT cells, uHTS; Sufu-KO-LIGHT fibroblasts, Gli luciferase reporter luminescence; inhibition, % at 5 µM; hit rate 0.74% among 340,000;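 active = inhibition above about 55%, limit read from the data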;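 note: 0% = DMSO-treated cells and 100% = wells with medium but no cells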
CSC inhib: cancer stem cell viability inhibitors, primary screen, luminescence; cancer stem cell-like cells viability; inhibition, % at 7.5 µM; hit rate 1.1% among 300,000; in the data active = inhibition above about 75%; inconclusive = no clear call, values can overlap the other calls; tested in HMLE shEcad cells
697 NFkB inh: inhibitors of PMA/ionomycin-induced NF-kB reporter, 697 cells, primary screen, B-cell NF-kB inhibitor project, cell-based, luminescence, uHTS. 697 B-cell NF-kB luciferase reporter, 16 h. inhibition, % at 4 µM. hit rate 0.33% among 330,000. AID 435022, 2010; in the data active = inhibition above about 35%
aSyn 5UTR inh: MLPCN primary screen, SNCA 5' untranslated region | inhibition, % (tested at 7.5 µM) | alpha-synuclein 5'UTR reporter, inhibitor activity | hit rate 0.82% among 300,000; in the data active = inhibition above about 60%; inconclusive = no clear call, values can overlap the other calls;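 note: H4 neuroglioblastoma cells stably carrying SNCA 5'UTR luciferase fusion; 0% = DMSO wells and 100% = positive control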
Mdm2-MdmX conf: Mdm2-MdmX complex disruptors, retested hits, confirmation, luminescence, single concentration. shares compounds with Mdm2 MdmX PPI. Mdm2-MdmX binding, luminescent assay. inhibition, % at 8 µM. hit rate 55% among 10,000. AID 489028, 2010; in the data active = inhibition above about 40%
FLuc counter: full-length luciferase signal inhibition, confirmation, counter-screen for Mdm2/MdmX interaction inhibitor project, cell-based, single concentration, SaOS-2; shares compounds with Mdm2 MdmX PPI; SaOS-2 full-length luciferase counterscreen, luminescence; inhibition, % at 8 µM; hit rate 77% among 6,200;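 active = mean inhibition at 8 µM reaching about 37%, which flags the compound as non-specific, limit read from the data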;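 note: p53-null SaOS-2 cells with luciferase driven by a doxycycline-inducible promoter; compound on cells about two nights before reading with doxycycline added after day one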
* marks the source's active call; other numbers are inactive results; ? = inconclusive; . = no result shown. Hits are enriched below; roughly 4.5% of the tested compounds scored in any of these assays.

SMILES	Mdm2 MdmX PPI	Jurkat NFkB inh	Gli-Sufu antag	CSC inhib	697 NFkB inh	aSyn 5UTR inh	Mdm2-MdmX conf	FLuc counter
C=CC(=O)Nc1cccc(Oc2ncnc3[nH]cc(-c4cnc5ccccc5c4)c23)c1	93*	-3	-16	.	18	.	79*	59*
COc1ccc([N+](=O)[O-])cc1NC(=O)C(C)c1ccccc1 (centres undefined)	26	4	-1	-18	15	27	.	.
COc1ccc(-c2nn(-c3ccccc3)cc2C(=O)N/N=C/c2ccc([N+](=O)[O-])o2)cc1	58*	15	29	-1	17	-26	53*	52*
CC(C)(C)NC(=O)C(c1ccc(-c2ccccc2)cc1)N(C[C@H]1CC[C@@H]([C@@H]2CC[C@H](CO)O2)O1)C(=O)c1ccc(-c2ccccc2)cc1 (some centres undefined)	88*	.	-6	.	14	.	47*	52*
COc1ccc(NC(=O)Cc2c(SC)c3ccccc3n2Cc2ccccc2)cc1	69*	-1	16	-1	-27	10	40	90*
Cc1nc2ccccc2c(=O)n1Nc1cccc(Cl)c1	-15	3	2	-4	22	2	.	.
CN(C)CCC1Sc2ccccc2Oc2ccccc21 (centres undefined)	-6	-17	13	-20	-2	-18	.	.
COc1ccc(-c2oc(NC(=O)CSc3nncn3C)c(C#N)c2-c2ccc(OC)cc2)cc1	63*	-1	-8	0	2	-46	54*	70*
Cc1cccc(CS(=O)(=O)c2ncc(Cl)c(C(=O)Nc3nnc(C(C)C)s3)n2)c1	96*	17	32	107*	-62	-98	88*	50*
O=C(CSc1nccc(=O)[nH]1)NC1CCCCCC1	10	1	1	1	11	.	.	.
CCC(C(=O)O)N1C(=O)/C(=C/C(C)=C/c2ccccc2)SC1=S (centres undefined)	-25	-11	1	21	-10	-1	.	.
CCOC(=O)Cn1c(-c2ccccc2)cc(SC)c(C#N)c1=O	0	-33	3	-17	-22	-11	.	.
CSC1=C(C#N)C(C)C2=C(CC(C)(C)CC2=O)N1 (centres undefined)	13	5	4	-7	-19	-10	.	.
CCCCC(=O)NC(NC(=S)N1CCOCC1)C(Cl)(Cl)Cl (centres undefined)	11	-6	4	5	7	-12	.	.
COc1ccc2cc(C(=O)NCc3ccco3)c(=Nc3ccc(C(=O)O)cc3)oc2c1	6	-10	5	1	9	-21	.	.
CSc1sc(C(=O)N2CCCCC2)c(-c2cccs2)c1C#N	23	-7	9	8	-1	-17	.	.
CC(C)C(=O)Nc1cccc(NC(=S)NC(=O)c2ccccc2Cl)c1	3	4	-4	7	-19	2	.	.
Cc1cc(-c2cc(-c3ccc(Cl)cc3)nc(N)c2C#N)co1	31	9	3	43	9	42	.	.
Clc1cccc(Cl)c1CSc1nnc(-c2ccncc2)s1	78*	-12	4	9	-42	-27	33	.
CCCn1c(SCC(=O)N2c3ccccc3CCc3ccccc32)nc2c1c(=O)n(C)c(=O)n2C	28	11	16	-5	15	45	.	.
O=C(CN1CC(c2ccccc2)CC1=O)N/N=C/c1cc(Br)ccc1O (centres undefined)	62*	19	25	39	-13	34	65*	43*
O=C(Nc1ccccc1)NN(C(=O)CCl)c1ccccc1	100*	12	23	?	-2	-125	76*	58*
CC(C)c1nc2sc3c(NCc4ccco4)ncnc3c2c2c1COC(C)(C)C2	53*	4	.	61	-6	71*	33	.
COc1ccccc1C(C[N+](=O)[O-])c1c(N)n(C)c(=O)n(C)c1=O (centres undefined)	55*	3	.	55	-10	-10	57*	49*
